Screening results (PubChem)
Abs 340nm = compound light absorbance at 340 nm, profiling panel, artefact control, biochemical, MLSMR library, data from PS, PMK, MK assays; fold change at 10 µM; compound absorbance at 340 nm, fold over control; 65,000 tested, under 10 active;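 active means at 10 µM dose, initial 340 nm absorbance at least 2 fold that of control wells; inactive means change under 2 fold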;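 further: initial absorbance extrapolated from kinetic A340 decline of NADH oxidation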
Fluor 339 460 = intrinsic fluorescence of library compounds, ex339/em460 – biochemical, MLSMR library, data from DPM-DC assay, artefact control, profiling panel. compound autofluorescence, ex339/em460 nm, NADH buffer; hits give high values; 1 = no-compound wells, NADH background. AID 709, 2007. fluorescence fold increase at 10 µM. 65,000 compounds, 5.5% hits;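 active means at 10 µM, mean starting fluorescence two-fold or more over control wells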;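 further: signal is the first read of a kinetic run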
NADH enzymes = inhibitors of PK/LDH coupling enzymes, profiling panel, artefact control, biochemical, MLSMR library | coupled PK/LDH NADH assays, four targets | IC50, µM (top dose mostly 10 µM), inactives show at the highest dose inhibition | 65,000 compounds, 0.02% hits;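 active means single-dose screening hits from any of four coupled enzyme assays that gave an IC50 when retested across doses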;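 further: the DPM-DC format reads NADH fluorescence rather than 340 nm absorbance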
PMK inhibit = S. pneumoniae PMK inhibitors, primary screen, biochemical, mevalonate pathway, pilot trial included | purified PMK, PK/LDH-coupled NADH absorbance 340 nm | inhibition, % at 10 µM | 65,000 compounds, 0.49% hits | AID 539, 2006;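 active means top-ranked compounds by inhibition in the single 10 µM screen, taking a fixed number of the strongest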;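 further: 0% = full reaction with DMSO carrier and 100% = background rate without enzyme reaction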
DPM-DC inhibit = S. pneumoniae DPM-DC inhibitors, primary screen, biochemical, PK/LDH-coupled NADH fluorescence; calls only at 10 µM; purified DPM-DC; diphosphomevalonate decarboxylase (Streptococcus pneumoniae D39); 65,000 compounds, 0.49% hits;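 active means the 320 compounds with the highest percent inhibition in the single-dose primary screen, excluding strongly autofluorescent ones, cut at about 32% in these data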;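 further: kinetic rate of NADH fluorescence loss reporting ADP formed by the decarboxylase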
Spn MK inh = S. pneumoniae MK inhibitors, primary screen, biochemical, PK/LDH-coupled NADH absorbance; purified MK, PK/LDH-coupled NADH absorbance 340 nm; mevalonate kinase [Streptococcus pneumoniae D39]; 65,000 compounds, 0.48% hits; AID 555, 2006; inhibition, % at 10 µM;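 active means ranked among the strongest by inhibition in the single 10 µM screen, a fixed top-ranked set picked for dose follow-up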
* marks the source's active call; other numbers are inactive results; i = inactive; nt = not tested or not shown; + = active, no number; [ ] = remark or other dose. A selection: hits, their analogues and other compounds. The true share with any hit is near 6.8%.

SMILES	Abs 340nm	Fluor 339 460	NADH enzymes	PMK inhibit	DPM-DC inhibit	Spn MK inh
CCOc1ccc2nc(-c3ccccc3)[nH]c2c1	0.99	4*	7%	4	nt	10
COc1cc2nc(NCCN3CCOCC3)n3nc(-c4ccccc4)nc3c2cc1OC	1	2.9*	11%	14	i	7
Cc1nc2ccccc2c(=O)n1N	1	1	3%	6	i	3
CCOC(=O)Nc1nnc(-c2ccc(OC)c(OC)c2)s1	1.1	3.7*	11%	12	nt	9
Cn1c(C(=O)N2COCC2(C)C)cc2c(=O)n3ccccc3nc21	1.1	5*	9%	10	nt	8
COc1ccc(-n2ncc3c(N4CCC(C(N)=O)CC4)ncnc32)cc1	0.99	1.1	4%	5	i	7
O=C(CN1c2cccc3cccc(c23)S1(=O)=O)N1CCOCC1	0.99	2.8*	1%	3	+[fluoresces]	8
Cc1nnc2sc(-c3ccc(NC(=O)CSc4ccc(Cl)cc4)cc3)nn12	1.1	1.6	4%	5	i	4
COc1ccc2[nH]c3c(NCCN4CCCCC4)ncnc3c2c1	1.1	3.7*	7%	8	nt	5
Cc1cc(C(=O)OCC(=O)N2CCN(c3ccccc3)CC2)c2ccccc2n1	1	1.1	7%	18	i	2
Cc1nn2c3c(cnc2c1-c1ccccc1)C(=O)CCC3	1.1	1.1	3%	3	i	7
COc1ccccc1COCC(O)CNCC1(N2CCCCC2)CCCCC1 (centres undefined)	1.1	1.1	19%	16	i	41*
CC1(C)C=Cc2c(c3ccccc3[nH]c2=O)O1	1.1	1.3	4%	3	i	10
Cc1cccn2c(=O)c3cc(C(=O)NC4CCCCC4)c(=N)n(CCN4CCOCC4)c3nc12	1	1.1	3%	9	i	0
CCN(CC)c1ccc(NC(=O)CN2CCN(c3ccccc3F)CC2)cc1	1	1.1	3%	6	i	4
O=C(CCCc1c[nH]c2ccccc12)N1CCN(S(=O)(=O)c2cccs2)CC1	1	1	4%	11	i	0
Cc1csc2ncc(C(=O)NCc3ccccn3)c(=O)n12	1.2	2.1*	8%	10	nt	6
O=C1CCCC2=C1C(c1ccco1)Nc1ccc3ccccc3c12 (centres undefined)	1	2.2*	7%	6	nt	8
Cc1c(NC(=O)C2CCN(S(=O)(=O)c3ccccc3)CC2)c(=O)n(-c2ccccc2)n1C	1	1.1	21%	14	+	14
O=C(Cn1cc(C(F)(F)F)ccc1=O)N1CCN(S(=O)(=O)c2ccccc2)CC1	0.99	1.1	9%	27*	i	0
CCn1c(CNC(=O)c2ccco2)nnc1SCC(=O)Nc1cc(C(F)(F)F)ccc1Cl	0.98	1	7%	8	i	10
CCOc1cccc(OCCOCCN2CCCC2)c1	1	1	6%	5	i	45*
COc1cccc(N2CC(O)=C(c3nc4ccccc4c(=O)[nH]3)C2=N)c1	1.1	2.1*	12%	21	nt	3
COc1ccc(NC(=O)N(CCN2CCCC2)Cc2cc3cc(OC)c(OC)cc3[nH]c2=O)cc1	1.2	2.1*	9%	7	i	4
O=C(CN(Cc1ccc(F)cc1)C(=O)Cn1nnc2ccccc21)NCC1CCCO1 (centres undefined)	0.98	0.99	4%	12	i	11
SMILES	Abs 340nm	Fluor 339 460	NADH enzymes	PMK inhibit	DPM-DC inhibit	Spn MK inh
COc1ccccc1-c1nc(C(N)=O)c2[nH]c(=O)n(-c3cccc(C)c3)c2n1	1	3.9*	23%	12	+	3
COc1ccc(C2(C(=O)NCCCN3CCOCC3)CCOCC2)cc1	1	1.1	5%	12	i	3
Cc1ccc(S(=O)(=O)N2CCN(c3nc(C)c4c(c3C#N)CC(C)(C)OC4)CC2)cc1	1.1	1.4	5%	5	i	8
CC(C)OC(=O)CC(=O)CSc1nc2c(cc1C#N)CCC2	1	3.7*	13%	18	nt	8
CSc1nc(C)cc(SCCO)n1	1	1.1	8%	13	i	10
CCCN1CCN(C(c2cc3cc4c(cc3[nH]c2=O)OCO4)c2nnnn2C(C)(C)C)CC1 (centres undefined)	1.1	3.9*	3%	0	nt	6
Cc1cc(C)c2cc(CN(CCO)C(c3nnnn3Cc3ccc(F)cc3)C(C)C)c(=O)[nH]c2c1 (centres undefined)	1.1	1.3	0%	0	i	0
Cc1ccc(C2C3=C(CC(C)(C)CC3=O)Nc3[nH]c(=S)[nH]c(=O)c32)cc1 (centres undefined)	1.1	1.1	12%	18	i	13
CC(=O)Nc1ccc(CN2CCN(c3cccc(C(F)(F)F)c3)CC2)cc1	1.1	1.1	15%	3	i	43*
COc1cc(CN2CCN(c3cccc(Cl)c3)CC2)cc(OC)c1OC	1	1	2%	3	i	3
CCN(CC)CCCNc1cc2n(c(=O)n1)CCc1cc(OC)c(OC)cc1-2	1.1	4*	13%	15	nt	10
O=C(Nc1ccc2c(c1)oc1ccccc12)c1ccc2c(c1)OCO2	1.1	1.9	13%	9	i	11
CC(=O)c1c(C)nc2nonc2c1N	0.99	2*	5%	16	i	0
Cn1c(NC(=O)c2cc(Br)ccc2Cl)cc(=O)n(C)c1=O	1.1	1.1	4%	7	i	6
CCC(C)n1c(-c2cccs2)nc2nc3ccccc3nc21 (centres undefined)	1.1	3.9*	2%	2	nt	2
Cc1[nH]c2ccc3c(ncn3CCC#N)c2c1C	1	1.1	3%	6	i	4
CCCCCCOC(=O)C(C#N)c1nc2ccccc2nc1N1CCN(CC)CC1 (centres undefined)	0.99	1.3	9%	17	i	9
Cc1nn(C(=O)c2cc3sccc3[nH]2)c(C)c1C	1	1	11%	0	i	8
Cc1ccc(-c2csc3n[nH]c(=S)n23)cc1	1	1	31%	2	i	88*
CN1c2cccc3cccc(c23)N(C)C1(C)C	1.1	3.7*	9%	18	nt	0
C=CCn1cnc2c(NCc3ccccc3)ncnc21	0.98	1	6%	0	i	+
